Screens from PubChem.
An excerpt weighted towards active compounds, which were near 2.7% of everything screened.
CHT allo act: human CHT allosteric activation | B-score at 10 µM | 0.49% of 310,000 active | CHT-expressing cells, membrane potential dye, choline EC20; hits give high values; LV-AA mutant CHT in HEK293 cells | Q9GZV3;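 active = initial fluorescence not abnormally high and integrated response B-score, plate-corrected, over 3 SD above library mean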
Target sequence (Q9GZV3 whole entry, looked up): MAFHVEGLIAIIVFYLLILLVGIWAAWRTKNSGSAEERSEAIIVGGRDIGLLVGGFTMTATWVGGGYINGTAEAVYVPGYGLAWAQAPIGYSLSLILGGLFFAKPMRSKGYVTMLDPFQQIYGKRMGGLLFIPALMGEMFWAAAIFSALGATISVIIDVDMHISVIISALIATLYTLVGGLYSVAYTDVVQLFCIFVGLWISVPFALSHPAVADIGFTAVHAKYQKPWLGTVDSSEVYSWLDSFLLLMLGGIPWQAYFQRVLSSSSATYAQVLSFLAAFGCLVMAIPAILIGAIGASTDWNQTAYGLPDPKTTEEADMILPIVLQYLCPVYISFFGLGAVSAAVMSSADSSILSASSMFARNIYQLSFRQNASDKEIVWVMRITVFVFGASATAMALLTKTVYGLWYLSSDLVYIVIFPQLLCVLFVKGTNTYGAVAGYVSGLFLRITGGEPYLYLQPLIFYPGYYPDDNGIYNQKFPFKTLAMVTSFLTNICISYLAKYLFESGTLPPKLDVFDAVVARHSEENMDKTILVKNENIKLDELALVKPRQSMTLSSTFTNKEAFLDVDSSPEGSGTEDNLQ
TMEM16A act: mouse TMEM16A channel activation, primary screen; Q8BHY3; HEK293 TMEM16A/YFP-H148Q/I152L, iodide quench fluorescence; hits give low values; B-score at 10 µM; 0.3% of 340,000 active; AID 623877;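 active = fluorescence-ratio B-score plate-corrected deviation score at least 3 library SD below zero, with starting fluorescence score within 5 deviations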;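 note: channel opened by trigger with iodide after compound preincubation; score built on the fluorescence ratio of max minus min over baseline; more negative score means more quench and so TMEM16A activation or potentiation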
ANO1 block: mouse TMEM16A channel inhibition, primary screen; HEK293 TMEM16A/YFP iodide influx fluorescence, ionomycin; normalized B-score (activity score, 25-100; higher = stronger inhibition) at 10 µM; 1.2% of 310,000 active;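 active = ratio plate-corrected score three or more library SD toward inhibition, starting fluorescence score within five deviations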;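 note: score derived from kinetic fluorescence span divided by baseline fluorescence per well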
IDE cell activ: activators of human insulin-degrading enzyme in cells; activation, % at 5.96 µM; 0.073% of 340,000 active; AID 493087; HEK cells, FAbeta-B cleavage, fluorescence polarization; 0% vehicle, 100% cell-free pure enzyme wells; P14735;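 active = activation above the mean of all tested compounds plus 3 SD, set per screening campaign, cut at about 17% in these data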
CHT inh: inhibitors of human choline transporter CHT; Q9GZV3; CHT-expressing cells, membrane potential dye, choline response; hits give low values; B-score at 10 µM; 0.86% of 310,000 active; AID 488975;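 active = B-score over 3 SD under the library average, and starting fluorescence ratio not unusually high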;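 note: choline stimulus applied at its EC90 after an EC20 pre-addition; B-score computed on integrated fluorescence ratio after choline addition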
IDE cell inh: cellular human IDE inhibition; P14735; HEK cells, FAbetaB cleavage, fluorescence polarization; inhibition, % at 5.59 µM; 0.41% of 320,000 active; AID 434962;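 active = percent inhibition above the average of all tested compounds plus 3 SD, set per screening campaign, cut at about 16% in these data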;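 note: IDE supplied by intact live HEK cells; FP after avidin binding of uncleaved biotin substrate so inhibition keeps polarization high; 0% = DMSO wells and 100% = 60 µM reference IDE inhibitor Ii1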
IDE inh confirm: cellular human IDE inhibition, confirmation; shares compounds with IDE cell inh; HEK cells, FAbetaB cleavage, fluorescence polarization; inhibition, % at 5.59 µM; 51% of 1,200 active;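 active = mean inhibition across triplicate wells above the cutoff set by the earlier primary insulin-degrading enzyme screen, cut at about 16% in these data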;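 note: 0% = DMSO wells and 100% = 60 µM reference IDE inhibitor Ii1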
HEK293 tox: counter-screen for IDE inhibitors: cytotoxicity in HEK cells | shares compounds with IDE cell inh | HEK293 cytotoxicity, ATP luminescence | inhibition, % at 5.59 µM | 28% of 1,200 active; in the data active = inhibition above about 22%;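 note: 0% = vehicle wells and 100% = reference cytotoxic drug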
FP fluor counter: fluorescence interference counter-screen for IDE inhibitors; shares compounds with IDE cell inh; FP counterscreen for fluorescent artifacts, IDE probe project; IC50, µM; 30 tested, under 10 active; AID 588718; call rule not given here
Active calls of the source: *; i = inactive; / = no result given.

SMILES	CHT allo act	TMEM16A act	ANO1 block	IDE cell activ	CHT inh	IDE cell inh	IDE inh confirm	HEK293 tox	others
C=CCN1C(=O)/C(=C/c2ccc(O)c(OC)c2)S/C1=N/c1nccs1	i	i	i	-142.4	i	153.8*	25.9*	16.1
O/C=c1\ccc2cccc3nc(C(F)(F)F)nc1c23	i	i	i	-54.1	i	25.8*	103.1*	41.1*
Cc1ccc(C(=O)C(OC(=O)CNC(=O)c2ccc(Cl)cc2)c2ccccc2)cc1 (configuration not stated)	i	i	i	3.0	i	17.4*	1.1	10.3
CC1CCN(CCCNC(=O)c2nn(C)c3c2CS(=O)(=O)c2ccccc2-3)CC1	i	i	i	4.1	i	1.8	/	/
CCOC(=O)C(NC(=O)c1ccccc1Cl)(Nc1ccc(C)c(C)c1)C(F)(F)F (configuration not stated)	i	i	i	-1.6	i	1.3	/	/
O=C(Nc1cc(C(F)(F)F)cc(C(F)(F)F)c1)c1csc(-c2ccncc2)n1	/	/	/	/	/	/	/	/	FP fluor counter=>54.7
COc1ccc(NS(=O)(=O)c2cc(C(=O)N(C)CCc3ccccn3)ccc2Cl)cc1	/	i	/	-2.8	/	/	/	/
CC1Cc2nc(SCC(=O)Nc3ccc(F)cc3)n(C)c(=O)c2S1 (configuration not stated)	i	i	i	5.6	i	6.8	/	/
CCCCCN(C(=O)CCC(=O)OCC(=O)c1ccc(CCC)cc1)c1c(N)n(CCCC)c(=O)[nH]c1=O	i	i	i	-18.6	i	23.6*	21.1*	8.1
COC(=O)c1ccc(COC(=O)c2[nH]c(C)c(C(C)=O)c2C)o1	i	i	100*	6.7	i	-3.4	/	/
COC(=O)c1ccc(/C=C(\C#N)c2nc3ccccc3s2)cc1	i	i	i	6.0	i	31.7*	-1.5	11.7
COc1c(O)ccc(/C=C(\C#N)c2nc3ccccc3[nH]2)c1[N+](=O)[O-]	i	i	i	4.2	i	17.3*	2.8	3.7
CCn1c(SCC(=O)N2CCCc3ccccc32)nc2c(c1=O)SC(C)C2 (configuration not stated)	i	i	i	-7.8	i	3.4	/	/
CCC(C)(C)n1nnnc1C(c1ccc2ncccc2c1)N1CCN(c2nc3ccccc3s2)CC1 (configuration not stated)	i	i	i	-9.7	i	18.1*	10.7	25.9*
COC(=O)c1ccc2c(c1)C(C)(C)C(/C=C/c1ccc(O)cc1)=[N+]2C	6.49*	i	i	-25.4	i	16.2*	20.6*	122.0*
COc1ccccc1NC(=O)COC(=O)CCn1c(C)csc1=O	i	i	i	0.3	i	7.0	/	/
Cc1cccc(N2CCN(C(=O)NCc3ccc(F)cc3)CC2)c1C	i	i	i	0.0	i	2.9	/	/
Cc1nc2nc(-c3ccccc3)cc(=O)n2[nH]1	i	i	i	-0.5	i	1.8	/	/
Cc1cc(C)n(-c2nnc(NCc3ccc(Cl)cc3)nn2)n1	i	i	i	8.4	i	-3.5	/	/
CC(C)(C)N(CC(=O)NC1CCCCC1)C(=O)CS(=O)CC(=O)Nc1ccc(F)cc1 (configuration not stated)	i	i	i	2.3	i	0.6	/	/
C[C@@H]1CN([C@@H](C)CO)C(=O)c2cccc(NC(=O)Nc3ccc4c(c3)OCO4)c2O[C@H]1CN(C)S(=O)(=O)c1cn(C)cn1	/	i	/	3.3	/	-1.4	/	/
Cc1ccc(S(=O)(=O)N2[C@@H](c3ccccc3)C(C(=O)O)=CC[C@H]2c2ccc(Cl)cc2)cc1	i	i	i	4.8	i	3.1	/	/
COc1ccc2[nH]c3c(=O)n(/N=C/c4ccc(OC)c(CN5CCCC5)c4)c(C)nc3c2c1	i	i	i	-8.7	i	17.4*	4.7	13.3
N#Cc1ccc(-c2nc3cc(Cl)ccc3c(=O)n2O)cc1	i	i	i	4.3	i	-1.0	/	/
COc1ccc2[nH]c(=O)c(CN(Cc3nnnn3Cc3ccco3)C3CCCCC3)cc2c1	i	i	i	6.2	i	4.8	/	/
SMILES	CHT allo act	TMEM16A act	ANO1 block	IDE cell activ	CHT inh	IDE cell inh	IDE inh confirm	HEK293 tox	others
O=C(Nc1cccc(C(F)(F)F)c1)c1csc(-c2cccc(C(F)(F)F)c2)n1	/	/	/	/	/	/	/	/	FP fluor counter=>54.7
COc1cccc(/C=N/n2c(SC)nnc2-c2ccccc2)c1O	i	i	i	-34.2	i	25.1*	39.5*	27.3*
COc1ccccc1NC(=O)N1CCN(c2ccc3nnc(-c4ccc(F)cc4)n3n2)CC1	i	i	i	-4.9	i	16.7*	8.3	9.0
CC1CCc2ccc(F)cc2N1S(=O)(=O)c1cccs1 (configuration not stated)	i	i	i	3.0	i	-1.5	/	/
Cc1nc2ccccc2c(=O)n1-c1ccc(NS(=O)(=O)c2ccc(F)cc2)cc1	i	i	i	-9.4	i	22.1*	6.3	9.6
Cc1ccc(C2C(C(=O)c3ccco3)=C(O)C(=O)N2c2nnc(C)s2)cc1 (configuration not stated)	i	i	i	-2.6	i	1.9	/	/
S=c1nccc(-c2cccs2)[nH]1	i	i	i	-16.3	i	19.7*	4.2	11.5
CC(=O)C1=C(C)NC(SCSc2ccccc2)=C(C#N)C1c1cccnc1 (configuration not stated)	i	/	i	/	i	21.2*	12.7	13.4
Cc1cccc(N2CCN(C(=O)CCn3c(=O)[nH]c4ccsc4c3=O)CC2C)c1 (configuration not stated)	i	i	i	-13.6	i	23.8*	15.8	8.8
CC1CCc2sc(C(=O)NNC(=O)c3ccncc3)cc2C1 (configuration not stated)	i	i	i	0.6	i	4.1	/	/
O=C1COc2ccc(C(=O)COC(=O)c3ccc(F)cc3Cl)cc2N1	/	i	/	1.7	/	1.2	/	/
COc1cc(-c2noc(CCCC(=O)Nc3cccnc3)n2)cc(OC)c1OC	i	i	i	5.4	i	16.2*	0.1	6.4
COc1ccc(S(=O)(=O)NCCc2ccccn2)cc1	/	i	/	1.0	/	0.9	/	/
CCN(CC)c1ccc(/C=C(/C#N)C(=O)NCc2ccccc2)o1	i	i	i	-104.2	i	103.3*	153.0*	5.8
CCCc1ccc(S(=O)(=O)N2CCN(Cc3ccco3)CC2)cc1	i	i	i	2.8	i	-3.4	/	/
CC(C)(C)OC(=O)N(Cc1ccccc1)Cc1ccccc1OCc1ccc(NC(=O)C2CCC2)cc1	/	i	/	-0.4	/	/	/	/
N#Cc1cc(C(=O)c2ccccc2O)cn(-c2nccs2)c1=O	i	i	i	-50.5	i	38.5*	61.4*	13.7
